VACV Venus inh: vaccinia inhibition (Venus reporter) | Potency, µM (titrated, usually from 36.5 µM), for the others: at the top dose activity change, negative = inhibition, most hits filed as inhibitors | Vaccinia virus Venus reporter expression, fluorescence | actives 0.46% (n = 330,000); calls by dose curve; tested in A549 cells; further: potency means the concentration at half of the fitted maximal effect; nearly all actives have a fitted effect of over 30% in size
FMDV antiviral: blocks foot and mouth disease virus; actives 1.2% (n = 410,000); AID 1159524; FMDV antiviral cell-based qHTS; Potency, µM (series often up to 57.9 µM), without a hit: at the highest dose activity change, negative = inhibition, actives largely listed as inhibitors; calls by dose curve; tested in HEK293T cells; further: read-out not given here; potency means the concentration at half of the fitted maximal effect; nearly all actives have a fitted effect of over 45% in size
VACV mCherry inh: inhibitors of vaccinia virus infection (mCherry reporter signal) | Vaccinia virus mCherry reporter infection, fluorescence | Potency, µM (titrated, usually from 36.5 µM), inactives show at the top dose activity change, negative = inhibition, hits mostly inhibitors | actives 0.63% (n = 310,000) | AID 720579; calls by dose curve; tested in A549 cells; further: potency means the concentration at half of the fitted maximal effect; nearly all actives have a fitted effect of over 35% in size
HCV inh: HCV inhibition; Potency, µM (top dose mostly 41.8 µM), inactives show at the highest dose activity change, negative = inhibition, hits mostly inhibitors; actives 3.4% (n = 340,000); Huh7.5.1 HCVcc-Cre infection, luciferase reporter, 44 h; active means well fitted inhibition curve with a large enough effect; inconclusive means small, poorly fitted or top-dose-only effect, or another doubt; inactive means no such curve, though single readings can be large or run the other way; further: potency means the concentration at half of the fitted maximal effect
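1,000 cells/well; 4 h culture; + compound; + HCVcc-Cre (~0.5 moi); 44 h; luciferase substrate, RT 15 min; read 15 sec.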
HCMV antiviral: inhibitors of human cytomegalovirus; HFF cells, HCMV-luciferase reporter, 72 h; active compounds read low; activity change, negative = inhibition, % at 57.5 µM; actives 4.5% (n = 410,000); in the data active means activity change below about -60%; inconclusive means no clear call, values can overlap the other calls; inactive means above about -39%
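Human foreskin fibroblasts infected with luciferase-reporter HCMV at MOI 1 PFU/cell, compounds at two doses. Luciferase measured 72 h post infection; normalized to buffer-only basal and Salinomycin (10uM) controls.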
Starred values were filed as active, the others as inactive; i = inactive; ? = inconclusive; · = no result shown; + = active, no number; [ ] = remark or other dose. In the library only some 7.3% were active in any assay of this set; here they are far more common. On the % scale 0 is the no-effect control and ±100 the full control effect.

SMILES	VACV Venus inh	FMDV antiviral	VACV mCherry inh	HCV inh	HCMV antiviral
Cc1ccc(NN2C(=O)C=CC2=O)cc1	-8.8%	-9.8%	-8.7%	5.5%	17.2
CNc1snc(C)c1C(=O)OCC(=O)c1ccc(OC)c(F)c1	·	?	·	?	-73.6*
COc1ccc(NC(=O)Nc2nc3c(s2)CCCC3)cc1	?	24.3%	-24.2%	-29.2%	89.4
CCn1c(SCC(=O)Nc2ccc3c(c2)OCCO3)nnc1-c1ccccn1	·	-6.0%	·	2.9%	21.2
COc1cc2nc(C3CCC3)nc(N3CCN(c4ccccc4OC)CC3)c2cc1OC	?	?	?	3.16µM*	25.3
COc1cc(=O)n2c(c1C(=O)N(C)Cc1nccs1)CCN(Cc1cc3ccccc3s1)CC2	0.0%	-10.7%	-4.1%	·	·
COc1ccccc1CNC(=O)C1CCN(S(=O)(=O)c2ccc3c(c2)CCCN3C(C)=O)CC1	2.6%	-21.8%	-12.6%	·	-7.6
Clc1ccc(C(c2ccccc2)c2c[nH]c3ccccc23)s1 (stereo unspecified)	-19.6%	0.0%	-24.6%	·	-66.6*
OC(c1ccccc1)(c1nc(/C=C/c2ccccc2)cs1)C(F)(F)F (stereo unspecified)	?	14.3%	10.3%	·	-60.5*
Oc1ccc(Nc2nccc3[nH]c(-c4cccc(F)c4)cc23)cc1	·	·	·	·	-9.2
Cc1ccc2[nH]c(CSc3nnc(NC(=O)COc4ccccc4)s3)cc(=O)c2c1	-8.5%	-24.9%	-9.8%	·	-18.7
CCN(C(=O)Cn1ncc2c(=O)oc3ccc(C)cc3c21)c1cc(OC)ccc1OC	-16.8%	-19.0%	-4.4%	·	-4.7
O=C(Nc1cccc(F)c1)C1CCN(c2nc3ccccc3[nH]2)CC1	-2.3%	-11.0%	i	·	+
COC(=O)C[C@@H]1CC[C@H](NC(=O)Nc2ccc(OC)cc2)[C@@H](CO)O1	-1.8%	-13.0%	-13.9%	·	91.8
CC1CCc2ccccc2N1CC(=O)Nc1cccc(S(=O)(=O)N2CCCC2)c1 (stereo unspecified)	-6.0%	-13.5%	?	31.6µM*	-31.4
COc1ccc(NC(=O)Cn2c(=O)ccc3cc(S(=O)(=O)N4CCCC4)ccc32)cc1Cl	-23.4%	0.0%	-25.6%	·	27.2
Cc1ccc2c(c1)c1c(n2C)-c2[nH]ncc2CC1	·	33.0%	·	10µM*	-2.8
Cc1cc(C(=O)COc2cc(F)ccc2[N+](=O)[O-])c(C)n1CC1CCCO1 (stereo unspecified)	·	-6.0%	·	4.8%	-65.7*
CCc1ccccc1NC(=O)C(=O)NCC(c1cccnc1)N1CCc2ccccc21 (stereo unspecified)	-16.8%	?	-13.2%	·	-7.8
Cc1cc(/C=C2/NC(=O)N(Cc3ccccc3F)C2=O)c(C)n1C	·	-1.9%	·	?	-25.5
Cc1[nH]n(-c2ccc(Br)cc2)c(=O)c1/C=N/NC(=O)c1ccccc1	·	-5.1%	·	?	-98.3*
O=C(COc1cccc(Cl)c1)N1CCC(c2nc3ccccc3s2)CC1	-4.4%	0.0%	-10.5%	·	-6.2
COc1ccc(OCCCCn2c(C3CC(=O)N(c4cccc(Cl)c4)C3)nc3ccccc32)cc1 (stereo unspecified)	-23.2%	?	-17.0%	·	-6.5
O=C(NCCCN1CCCCC1)c1ccc2c(c1)NC(=O)c1ccccc1S2	·	-9.1%	·	10µM*	-34.7
O=C(O)C1CCCN(S(=O)(=O)c2ccc(Br)s2)C1 (stereo unspecified)	-0.6%	-9.8%	i	-0.9%	-62.1*
SMILES	VACV Venus inh	FMDV antiviral	VACV mCherry inh	HCV inh	HCMV antiviral
Cc1ccc(S(=O)(=O)N2CCOCC2)cc1C(=O)Nc1nc(-c2ccccn2)cs1	?	?	?	?	-87.1*
CN(C)CCCNc1cc(O)c2ncccc2c1	·	?	·	·	-77.6*
COC(=O)C1=C(C)N(Cc2cccc(C(F)(F)F)c2)C(=NCC2CC2)NC1c1cccc(C(F)(F)F)c1 (stereo unspecified)	·	·	·	·	-85.4*
COc1ccc(/C=C2\SC(=O)N(CCC(=O)Nc3ccccc3)C2=O)cc1OC	-1.5%	?	-13.6%	6.2%	43.0
Cc1nn(C)c(Oc2ccccc2)c1CCNS(=O)(=O)c1ccc(Cl)cc1	?	-12.6%	?	10µM*	-74.9*
O=C(NC(=S)Nc1ccc(Cl)cc1)c1ccccc1	-2.6%	36.4%	i	2.8%	72.1
